Screens as filed in PubChem BioAssay.
Rows were chosen to be rich in hits. Some 1.1% of all compounds tested hit in one or more screens of this group.
OPRM1-OPRD1 ag – agonists of human mu-delta opioid receptor heterodimerization; P35372+P41143; cells, OPRM1-OPRD1 heterodimerization, luminescence; activation, % at 9.3 µM; 340,000 compounds, 0.3% hits
MOR-DOR inv ag – inverse agonists of human mu-delta opioid receptor heterodimerization; cell-based MOR-DOR heterodimer luminescence, inverse agonism; inhibition, % at 9.3 µM; 340,000 compounds, 0.21% hits; AID 504357; in the data active = inhibition above about 22%, passing the limit was not always enough
HTR5A inv ctr – counter-screen for OPRM1-OPRD1 inverse agonists: human HTR5A inverse agonism. P47898. HTR5A cell line, luminescence. inhibition, % at 9.3 µM. 340,000 compounds, 0.083% hits. AID 504634; in the data active = inhibition mostly above about 23%, no sharp cut-off; inactive = mostly below about 18%
HTR5A ag ctr – activates human HTR5A in OPRM1-OPRD1 agonist counter-screen; P47898; HTR5A agonist assay, luminescence, cell-based; activation, % at 9.3 µM; 340,000 compounds, 0.61% hits; AID 504692; in the data active = activation mostly above about 9.5%, no sharp cut-off; inactive = mostly below about 7.6%
MOR-DOR ag conf – confirmation of human OPRM1-OPRD1 heterodimerization agonists | activation, % at 9.3 µM | shares compounds with OPRM1-OPRD1 ag | 830 compounds, 45% hits | cells, MOR-DOR heterodimerization, luminescence complementation | AID 504904
HTR5A ag ctr2 – HTR5A agonism, opioid heterodimer counter-screen | activation, % at 9.3 µM | 830 compounds, 8% hits | AID 504905 | HTR5A agonist counterscreen, cell luminescence | shares compounds with OPRM1-OPRD1 ag; in the data active = activation above about 17%
Each line names hits and unclear results; the compound was inactive in the other large screens (follow-up assays come after a bar, where shown). Rule as the data show it, unless noted: active = activation above about 18%; inactive = the rest.

CCOc1ccccc1OCC(=O)Nc1cc(C)on1	none
O=C(Nc1ccc(Br)cc1)c1cc([N+](=O)[O-])cc([N+](=O)[O-])c1	OPRM1-OPRD1 ag 22 | MOR-DOR ag conf inactive | HTR5A ag ctr2 inactive
COc1ccc(C)cc1NC(=O)C1CCN(S(C)(=O)=O)CC1	none
COc1cc(/C=N/NC(=O)c2cc(-c3ccc4c(c3)OCO4)n[nH]2)ccc1O	none
CCOC(=O)C1(CCOc2ccccc2)CCN(Cc2cc(OC)ccc2OC)CC1	OPRM1-OPRD1 ag 53 | MOR-DOR ag conf inactive | HTR5A ag ctr2 17
CC(=O)Nc1ccc(NC(=O)c2cc([N+](=O)[O-])cc([N+](=O)[O-])c2)cc1	none
O=C(OC1C2CCC1C1CN(CCc3ccccc3)CC12)c1ccccc1 (configuration not stated)	OPRM1-OPRD1 ag 18 | MOR-DOR ag conf 60 | HTR5A ag ctr2 inactive
Cc1ccc(C)c(NC(=O)C(=O)NCCc2c[nH]c3ccccc23)c1	none
O=C(Nc1nc(-c2cc(F)ccc2F)cs1)C1=NN(c2ccccc2)C(=O)CC1	none
Cc1ccc(N(NC(=O)C(O)(c2ccccc2)c2ccccc2)C(=O)CCl)cc1	OPRM1-OPRD1 ag 31, HTR5A ag ctr 48
CN(C(=O)c1ccc(OC2CCN(CCc3ccccc3)CC2)cc1)C1CCOC1 (configuration not stated)	none
CC(C)C[C@@H](CO)N(Cc1ccccc1)S(=O)(=O)N(Cc1ccccc1)[C@H](CO)CC(C)C	none
Cc1ccc(Cn2c(=N)n(CC(O)COc3ccccc3)c3ccccc32)cc1 (configuration not stated)	OPRM1-OPRD1 ag 23.7 | MOR-DOR ag conf 61.0 | HTR5A ag ctr2 inactive
CCOc1ccc2oc(C(=O)Nc3ccc4c(c3)OCO4)c(C)c2c1	none
OC[C@@H]1CCCN1Cc1nc(-c2cccs2)no1	none
COc1ccc(C(CNC(=O)C(Cc2ccccc2)NC(N)=O)N(C)C)cc1 (configuration not stated)	OPRM1-OPRD1 ag 23.5 | MOR-DOR ag conf 268.5 | HTR5A ag ctr2 inactive
CCCCCCn1c(SCC(=O)Nc2cc(C)on2)nc2ccccc2c1=O	OPRM1-OPRD1 ag 21.1 | MOR-DOR ag conf 25.9 | HTR5A ag ctr2 17.1
Cc1c(N=C/C=C/c2ccccc2)c(=O)n(-c2ccccc2)n1C	none
CN(C)C(CNC(=S)Nc1ccccc1)c1cccnc1 (configuration not stated)	OPRM1-OPRD1 ag 108 | MOR-DOR ag conf 103 | HTR5A ag ctr2 inactive
Cc1ccc(S(C)=O)cc1-n1c(=O)n(Cc2ccccc2)c(=O)c2[nH]cnc21 (configuration not stated)	MOR-DOR inv ag 69, HTR5A inv ctr 55
CCOC(=O)C1(CCOc2ccccc2)CCN(Cc2cccc(OC)c2)CC1	OPRM1-OPRD1 ag 19 | MOR-DOR ag conf inactive | HTR5A ag ctr2 93
CCOC(=O)C1(CCOC)CCN(Cc2ccc(COC)o2)CC1	HTR5A ag ctr 12
COc1cccc(NC(=O)Nc2cc(NC(=O)Nc3cccc(OC)c3)c(C)nc2C)c1	none
C=CCNC(=S)N1CCOCC1	none
Fc1ccc(/C=C\c2nccc3c2[nH]c2ccccc23)cc1	OPRM1-OPRD1 ag 19 | MOR-DOR ag conf 33 | HTR5A ag ctr2 37
CC(C)(C)C1=C(C#N)C(c2cccnc2)C(C#N)=C(N)O1 (configuration not stated)	none
CCCc1cc(=O)n2nc(N3CCC(C(=O)Nc4c(F)c(F)c(F)c(F)c4F)CC3)sc2n1	none
CN(C)C(CNC(=O)c1oc2ccccc2c1CSc1ncn[nH]1)c1ccco1 (configuration not stated)	OPRM1-OPRD1 ag 21 | MOR-DOR ag conf 30 | HTR5A ag ctr2 inactive
CCN(c1ccc(C)cc1C)S(=O)(=O)c1nnc(NC(=O)C(C)(C)C)s1	HTR5A ag ctr 9.9
CC(C)[C@H](NC(=O)c1ccccc1Cl)C(=O)OCC(=O)NC(=O)NCc1ccco1	OPRM1-OPRD1 ag 314 | MOR-DOR ag conf inactive | HTR5A ag ctr2 inactive
O=C(Nc1ccccc1)/C(=C/c1cccc(Br)c1)NC(=O)c1ccco1	none
O=C(COc1cccc(Br)c1)Nc1ccc(Cl)c(S(=O)(=O)N2CCOCC2)c1	HTR5A ag ctr 9.3
O=[N+]([O-])c1ccc(-c2nc(Nc3cccc(O)c3)c3ccccc3n2)cc1	none
CCN1C(c2ccccc2)=C(c2ccccc2)S/C1=C/C=C1\SC(=S)N(C)C1=O	OPRM1-OPRD1 ag 47.7 | MOR-DOR ag conf 441.1 | HTR5A ag ctr2 29.2
COc1ccccc1N1CCN(C(=O)c2sc3nc(C)nc(N4CCN(c5ccccn5)CC4)c3c2C)CC1	OPRM1-OPRD1 ag 109 | MOR-DOR ag conf 134 | HTR5A ag ctr2 inactive
CCOC(=O)CSCC(=O)Nc1nnc(-c2cccc([N+](=O)[O-])c2)s1	none
COc1ccc(Cl)cc1NC(=S)NCc1cccnc1	none
COC(=O)c1[nH]c(=O)c2ccccc2c1OCc1ccccc1	none
O=C(Nc1ccccc1Cl)Nc1ccnn1C1CCN(C(=O)c2cscn2)CC1	none
CCCN1C(=O)c2ccccc2NC1c1ccc(OC)c(CSc2ccccn2)c1 (configuration not stated)	OPRM1-OPRD1 ag 22 | MOR-DOR ag conf inactive | HTR5A ag ctr2 inactive
O=C(CCS(=O)(=O)c1ccc(Cl)cc1)N1CCN(c2ccc(F)cc2)CC1	none
CN(C)c1ccc(C(CNC(=O)Cc2cccc3ccccc23)N(C)C)cc1 (configuration not stated)	OPRM1-OPRD1 ag 38.9 | MOR-DOR ag conf 44.9 | HTR5A ag ctr2 inactive
O=C(CNc1ccc2ccccc2c1)N/N=C/c1ccc([N+](=O)[O-])o1	OPRM1-OPRD1 ag 37.8, HTR5A ag ctr 9.3 | MOR-DOR ag conf inactive | HTR5A ag ctr2 inactive
Cc1ccc2c(Cl)c(Cc3ccccc3)c(=S)[nH]c2n1	OPRM1-OPRD1 ag 21 | MOR-DOR ag conf 35 | HTR5A ag ctr2 inactive
COc1ccccc1CNC(=O)C(C)NS(=O)(=O)c1ccc(C)cc1 (configuration not stated)	none
CN(C)CCCN(C(=O)c1ccc(S(=O)(=O)N2CCOCC2)cc1)c1nc2ccc(F)cc2s1	none
COC(=O)CC1COc2ccccc2N1C(=O)c1cccc(C(F)(F)F)c1 (configuration not stated)	none
O=C(C1CCC(CNc2nc(=S)[nH]c3ccccc23)CC1)N1CCN(c2ccc(F)cc2)CC1 (configuration not stated)	none
Cc1ccc2sc(N(CCCN(C)C)C(=O)c3ccc(S(=O)(=O)N4CCc5ccccc5C4)cc3)nc2c1C	OPRM1-OPRD1 ag 21.4 | MOR-DOR ag conf inactive | HTR5A ag ctr2 inactive
Cc1cc(C(=O)c2ccccc2)cc(C)c1O	none
C/C(=N\NC(=O)Cc1ccccc1)c1ccc(Br)s1	none
